From PubChem BioAssay AID1159580 (chemical genetic matrix, 2015)
Several values for one entry are separate records, joined by “and”; a condition that tells them apart may be missing. Equal values may be shown once. About 2,000 (36%) of roughly 5,500 compounds were called active. Not shown: some 18% with an inconclusive outcome. No stated cut-off is given here; in the data, active means normalized growth mostly below about 0.91 (no sharp cut-off); inconclusive means no clear call, values can overlap the other calls; inactive means mostly above about 0.92. This is one part of the list.

Experiment: chemical genetic growth profiling, strain panel (AID 1159580);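 further: tested at 20 µM; growth read once vehicle control cultures reached saturation at 30 °C; 1 = growth at the plate median or of vehicle wells; lower values mean less growth of the strain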
Settings: growth OD

Measured: normalized growth

COc1ccc(CN(CCN(C)C)c2ccccn2)cc1
inactive: S. cerevisiae deletion strains, locus YJR066W, strain TOR1, active compounds read low 0.997 | S. cerevisiae deletion strains, locus YJR075W, strain HOC1, active compounds read low 0.979 | S. cerevisiae deletion strains, locus YKL009W, strain mrt4, active compounds read low 0.954 | S. cerevisiae deletion strains, locus YKL068W, active compounds read low 0.992 | S. cerevisiae deletion strains, locus YKL085W, strain MDH1 (second series), active compounds read low 0.978 | S. cerevisiae deletion strains, locus YKL085W, strain MDH1, active compounds read low 0.978 | S. cerevisiae deletion strains, locus YKL160W, strain elf1, active compounds read low 1.04 | S. cerevisiae deletion strains, locus YKL190W, strain CNB1, active compounds read low 0.996 | S. cerevisiae deletion strains, locus YKR001C, strain vps1, active compounds read low 0.994 | S. cerevisiae deletion strains, locus YKR026C, strain gcn3, active compounds read low 1.01 | S. cerevisiae deletion strains, locus YKR091W, strain srl3, active compounds read low 1 | S. cerevisiae deletion strains, locus YLL001W, strain dnm1, active compounds read low 1.01 | S. cerevisiae deletion strains, locus YLL026W, active compounds read low 1.02 | S. cerevisiae deletion strains, locus YLL041C, strain sdh2, active compounds read low 1.01 | S. cerevisiae deletion strains, locus YLR027C, strain aat2, active compounds read low 1.02 | S. cerevisiae deletion strains, locus YLR039C, strain RIC1, active compounds read low 0.996 | S. cerevisiae deletion strains, locus YLR058C, strain SHM2, active compounds read low 0.997 | S. cerevisiae deletion strains, locus YLR102C, strain apc9, active compounds read low 0.996 | S. cerevisiae deletion strains, locus YLR113W, strain HOG1, active compounds read low 1.01 | S. cerevisiae deletion strains, locus YLR221C, strain rsa3, active compounds read low 1.01 | S. cerevisiae deletion strains, locus YLR258W, strain gsy2, active compounds read low 1.03 | S. cerevisiae deletion strains, locus YLR262C, strain YPT6 (second series), active compounds read low 1.01 | S. cerevisiae deletion strains, locus YLR262C, strain YPT6, active compounds read low 0.992 | S. cerevisiae deletion strains, locus YLR268W, strain sec22, active compounds read low 0.963 | S. cerevisiae deletion strains, locus YLR320W, strain mms22, active compounds read low 1.02 | S. cerevisiae deletion strains, locus YLR330W, strain CHS5, active compounds read low 0.98 | S. cerevisiae deletion strains, locus YLR342W, strain FKS1 (second series), active compounds read low 0.995 | S. cerevisiae deletion strains, locus YLR342W, strain FKS1, active compounds read low 1.03 | S. cerevisiae deletion strains, locus YLR357W, strain rsc2, active compounds read low 1.03 | S. cerevisiae deletion strains, locus YLR370C, strain arc18, active compounds read low 1.02 | S. cerevisiae deletion strains, locus YLR371W, strain rom2, active compounds read low 0.972 | S. cerevisiae deletion strains, locus YLR384C, strain iki3, active compounds read low 1.02 | S. cerevisiae deletion strains, locus YLR418C, strain cdc73, active compounds read low 1 | S. cerevisiae deletion strains, locus YML016C, strain PPZ1, active compounds read low 0.997 | S. cerevisiae deletion strains, locus YML032C, strain rad52, active compounds read low 0.979 | S. cerevisiae deletion strains, locus YML120C, strain ndi1, active compounds read low 1.02 | S. cerevisiae deletion strains, locus YML124C, strain tub3, active compounds read low 0.991 | S. cerevisiae deletion strains, locus YMR058W, strain fet3, active compounds read low 1 | S. cerevisiae deletion strains, locus YMR078C, strain ctf18, active compounds read low 0.992 | S. cerevisiae deletion strains, locus YMR125W, strain sto1, active compounds read low 1.02 | S. cerevisiae deletion strains, locus YMR129W, active compounds read low 1.01 | S. cerevisiae deletion strains, locus YMR205C, strain PFK2, active compounds read low 1.02 | S. cerevisiae deletion strains, locus YMR223W, strain ubp8, active compounds read low 1.02 | S. cerevisiae deletion strains, locus YMR231W, strain pep5, active compounds read low 1.02 | S. cerevisiae deletion strains, locus YMR307W, strain GAS1, active compounds read low 1.01 | S. cerevisiae deletion strains, locus YNL067W, strain RPL9B, active compounds read low 0.996 | S. cerevisiae deletion strains, locus YNL071W, strain lat1, active compounds read low 1.02 | S. cerevisiae deletion strains, locus YNL128W, strain TEP1, active compounds read low 0.967 | S. cerevisiae deletion strains, locus YNL175C, strain NOP13, active compounds read low 1.01 | S. cerevisiae deletion strains, locus YNL183C, strain NPR1, active compounds read low 0.991 | S. cerevisiae deletion strains, locus YNL197C, strain WHI3, active compounds read low 0.966 | S. cerevisiae deletion strains, locus YNL209W, strain ssb2, active compounds read low 1.04 | S. cerevisiae deletion strains, locus YNL224C, strain SQS1, active compounds read low 0.988 | S. cerevisiae deletion strains, locus YNL233W, strain BNI4, active compounds read low 1 | S. cerevisiae deletion strains, locus YNL248C, strain rpa49, active compounds read low 1.05 | S. cerevisiae deletion strains, locus YNL250W, strain rad50, active compounds read low 0.985 | S. cerevisiae deletion strains, locus YNL271C, strain bni1, active compounds read low 0.992 | S. cerevisiae deletion strains, locus YNL298W, strain CLA4, active compounds read low 0.997 | S. cerevisiae deletion strains, locus YNL307C, strain MCK1, active compounds read low 0.986 | S. cerevisiae deletion strains, locus YNL322C, strain KRE1 (second series), active compounds read low 1.04 | S. cerevisiae deletion strains, locus YNR049C, strain mso1, active compounds read low 1.01 | S. cerevisiae deletion strains, locus YNR052C, strain pop2, active compounds read low 0.993 | S. cerevisiae deletion strains, locus YOL006C, strain TOP1, active compounds read low 1.04 | S. cerevisiae deletion strains, locus YOL012C, strain htz1 0.809 | S. cerevisiae deletion strains, locus YOL147C, strain pex11, active compounds read low 0.988 | S. cerevisiae deletion strains, locus YOR001W, strain rrp6, active compounds read low 0.991 | S. cerevisiae deletion strains, locus YOR061W, strain CKA2, active compounds read low 1 | S. cerevisiae deletion strains, locus YOR069W, strain VPS5, active compounds read low 0.986 | S. cerevisiae deletion strains, locus YOR070C, strain gyp1, active compounds read low 1.02 | S. cerevisiae deletion strains, locus YOR080W, strain dia2, active compounds read low 1.03 | S. cerevisiae deletion strains, locus YOR083W, strain WHI5 (second series), active compounds read low 0.991 | S. cerevisiae deletion strains, locus YOR083W, strain WHI5, active compounds read low 0.998 | S. cerevisiae deletion strains, locus YOR106W, strain vam3, active compounds read low 1.04 | S. cerevisiae deletion strains, locus YOR136W, strain idh2, active compounds read low 1 | S. cerevisiae deletion strains, locus YOR144C, strain elg1, active compounds read low 1 | S. cerevisiae deletion strains, locus YOR184W, strain ser1, active compounds read low 1 | S. cerevisiae deletion strains, locus YOR231W, strain MKK1, active compounds read low 1 | S. cerevisiae deletion strains, locus YOR265W, strain rbl2, active compounds read low 1.02 | S. cerevisiae deletion strains, locus YOR270C, strain vph1, active compounds read low 1.08 | S. cerevisiae deletion strains, locus YOR290C, strain snf2, active compounds read low 1.04 | S. cerevisiae deletion strains, locus YOR316C, strain cot1, active compounds read low 0.988 | S. cerevisiae deletion strains, locus YPL051W, strain arl3, active compounds read low 1.04 | S. cerevisiae deletion strains, locus YPL078C, strain atp4, active compounds read low 1.04 | S. cerevisiae deletion strains, locus YPL106C, strain sse1, active compounds read low 1.04 | S. cerevisiae deletion strains, locus YPL240C, strain hsp82, active compounds read low 1.01 | S. cerevisiae deletion strains, locus YPL241C, strain CIN2, active compounds read low 0.995 and 0.99 | S. cerevisiae deletion strains, locus YPL256C, strain CLN2, active compounds read low 1.05 | S. cerevisiae deletion strains, locus YPR119W, strain clb2, active compounds read low 0.988 | S. cerevisiae deletion strains, locus YPR141C, strain kar3, active compounds read low 0.981 | S. cerevisiae deletion strains, locus YPR163C, strain tif3, active compounds read low 0.988 | S. cerevisiae deletion strains, locus YPR167C, strain met16, active compounds read low 0.983 | S. cerevisiae deletion strains, strain wtn01, active compounds read low 0.984 | S. cerevisiae strains, strain wild type, active compounds read low 0.992
